This excerpt belongs to a sample that is enriched for hits.
Shiga inhibitor – Shiga toxin inhibition; AID 2315; Vero cells, Shiga toxin protein synthesis inhibition reporter; inhibition, % at 38.7 µM; 9.2% of 290,000 active; in the data active = inhibition mostly above about 28%, no sharp cut-off; inactive = mostly below about 43%; also: 0% is about no effect
NS1 inh – influenza NS1 inhibition; Potency, µM (series often up to 46.1 µM), for inactives: top-dose activity, positive = more growth; 0.4% of 270,000 active; calls by dose curve; also: potency is read from the fitted curve at half-maximal effect; actives are rising curves; nearly all actives have a fitted effect of over 50% in size
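A cell-based growth assay was used: compounds that relieve NS1-induced slow growth of budding yeast raise OD600. Assay medium was yeast nitrogen base with ammonium sulphate and -URA supplement, pH 6.0, with 2% galactose.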
Cycloheximide cs – affects cycloheximide protein synthesis inhibition readout, counter-screen. cell reporter, cycloheximide protein synthesis inhibition counterscreen. max response, %. 12% of 300,000 active; in the data active = max response mostly above about 13%, no sharp cut-off; inactive = mostly below about 14%; also: read at 38.3 µM for the half of the compounds with a filed dose; 0% is about no effect
LmPK inh – inhibitors of Leishmania mexicana pyruvate kinase | Q27686 | purified LmPK, Kinase-Glo ATP luminescence, 1 h | Potency, µM (doses to about 57.5 µM), for inactives: top-dose activity change, negative = inhibition, actives largely listed as inhibitors | 0.37% of 290,000 active; also: potency is read from the fitted curve at half-maximal effect; % is scaled to controls: 0 for no effect and ±100 for the full control effect
Target sequence (Q27686 whole entry, looked up): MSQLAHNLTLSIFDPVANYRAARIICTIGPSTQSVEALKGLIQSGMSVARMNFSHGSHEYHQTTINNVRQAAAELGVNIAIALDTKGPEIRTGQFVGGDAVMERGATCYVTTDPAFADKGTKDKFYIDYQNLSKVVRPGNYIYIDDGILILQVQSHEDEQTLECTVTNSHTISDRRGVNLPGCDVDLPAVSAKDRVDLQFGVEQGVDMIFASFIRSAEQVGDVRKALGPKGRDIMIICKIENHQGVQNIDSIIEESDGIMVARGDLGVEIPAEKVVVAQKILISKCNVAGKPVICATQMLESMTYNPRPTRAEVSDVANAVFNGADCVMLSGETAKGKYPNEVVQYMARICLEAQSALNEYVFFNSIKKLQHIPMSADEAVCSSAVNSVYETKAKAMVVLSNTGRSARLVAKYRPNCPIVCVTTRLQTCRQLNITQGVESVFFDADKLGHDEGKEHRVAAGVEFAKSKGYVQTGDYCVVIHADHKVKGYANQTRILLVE
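ATP generated from ADP (0.1 mM) and PEP (0.5 mM) by 0.1 nM LmPK over 1 h at room temperature (pH 7.2 imidazole buffer) was detected by coupled luciferase luminescence. Values were normalized to uninhibited and no-enzyme wells.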
Tb PYK inh – inhibitors of Trypanosoma brucei pyruvate kinase. Q57TT1. TbPYK enzyme, Kinase-Glo Plus ATP luminescence, 45 min. Potency, µM (doses to about 76.8 µM), for the others: at the highest dose activity, negative = inhibition, hits mostly inhibitors. 0.12% of 410,000 active. AID 624173; also: potency is read from the fitted curve at half-maximal effect; % is scaled to controls: 0 for no effect and ±100 for the full control effect; nearly all actives have a fitted effect of over 50% in size
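ADP (130 uM final) triggers the TbPYK reaction after compound addition; incubation is 45 min at room temperature. Kinase-Glo Plus is then added and luminescence imaged. Normalized data are fitted to concentration-effect curves.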
SARS PLP yeast – blocks SARS-CoV papain-like protease in a yeast assay; AID 485353; S. cerevisiae expressing SARS-CoV PLpro, growth rescue; 0.19% of 330,000 active; Potency, µM (series often up to 32.9 µM), for inactives: at the top dose activity, positive = growth rescue, actives largely listed as activators; calls by dose curve; also: potency is read from the fitted curve at half-maximal effect; 0% is about no effect; nearly all actives have a fitted effect of over 55% in size
Active calls of the source: *; ? = inconclusive; . = no result shown; [ ] = dose if it differs, or a comment. Unless noted, calls follow the shape of the dose curve; as a rule, active = well fitted curve in the direction sought with a large enough effect; inconclusive = small, poorly fitted or top-dose-only effect, or another doubt; inactive = no such curve, though single readings can be large; an effect the other way counts as inactive or inconclusive.

SMILES	Shiga inhibitor	NS1 inh	Cycloheximide cs	LmPK inh	Tb PYK inh	SARS PLP yeast
CC(NN)c1ccccc1 (configuration not stated)	.	.	.	.	-5%	.
CCC(C)c1ccc(NC(=S)NCc2cccs2)cc1 (configuration not stated)	76*	-54%	23*	2%	-19%	-7%
CC(C)CCn1c(=O)c2sccc2n2c(CCCC(=O)NC3CCC(C)CC3)nnc12 (configuration not stated)	.	.	.	.	-4%	.
Nc1[nH]nc2nc3ccccc3cc12	16	.	15	-2%	-1%	-1%
Cc1ccc(N(Cc2cc3ccc(C)cc3[nH]c2=O)S(=O)(=O)c2ccccc2)cc1	-7	2%	0	-3%	-3%	4%
CN1N=C2c3ccccc3CCC2C1c1ccc(F)cc1 (configuration not stated)	87*	-5%	76*	0%	7%	-2%
Cc1ccc(NC(=O)CCc2c(C)nc3cc(-c4ccccc4)nn3c2C)cc1F	.	.	.	.	-1%	.
CCOc1cccc(/C(O)=C2/C(=O)C(=O)N(CCN3CCOCC3)C2c2ccncc2)c1 (configuration not stated)	1	0%	-3	1%	.	1%
COc1ccccc1NC(=O)Nc1ccc(C)cn1	23	-38%	10	-3%	3%	-4%
Cc1ccccc1NC(=S)NC(=O)COc1ccccc1C	-14	7%	27*	-8%	5%	-5%
COc1ccc(-c2cn3cc(C)ccc3n2)cc1Br	59*	-9%	40*	-19%	-5%	-32%
Nc1ccccc1Nc1nc2ccccc2[nH]1	34*	?	27*	-3%	0%	-2%
c1ccc(C(OC2CCCN(CCc3ccc4c(c3)OCO4)C2)c2ccccc2)cc1 (configuration not stated)	16	.	-4	.	4%	.
Cc1ccc(OCC(=O)NC2CCCC2)c(C)c1	42	-16%	36*	-2%	4%	-1%
CCCCCC(=O)N/N=C(\C)c1ccc(NC(=O)c2ccco2)cc1	81*	-59%	30*	-1%	0%	-2%
Cc1ccc(NC(=O)Nc2ccc(F)cc2)nc1	65*	-3%	47*	3%	3%	5%
Cc1cc(-c2nnc(CCC(=O)N(CC3CC3)CC3CCCO3)o2)no1 (configuration not stated)	4	4%	1	-4%	-3%	-1%
O=C(Nc1ccc(Br)cc1)c1cc(-c2ccc3c(c2)OCO3)on1	33	-4%	13*	1%	-1%	-3%
CCC(=O)N1CCc2cc(S(=O)(=O)NC(Cc3ccccc3)C(=O)NCc3ccc(F)cc3)ccc21 (configuration not stated)	.	.	.	.	3%	.
CCOC(=O)C1CCN(C(c2cccnc2)c2c(NC(=O)c3ccco3)sc(C)c2C)CC1 (configuration not stated)	32	-35%	21*	10%	-6%	7%
Cc1cc(C(=O)OCC(=O)N2CCOCC2)c(C)n1-c1ccccc1	.	.	.	.	-8%	0%
O=C(CSc1nnc2sc3ccccc3n12)c1ccco1	100*	-5%	40*	-9%	-15%	-6%
O=C(NC(N1CCOCC1)C(Cl)(Cl)Cl)c1ccco1 (configuration not stated)	128*	-35%	70*	4%	7%	-2%
Cc1ccc(-c2ccc(OCC(=O)N3CCOCC3)cc2)cc1	62*	-16%	42*	-15%	-2%	-8%
CSc1ccc(N=Nc2c(C)[nH]n(C)c2=O)cc1	67*	-7%	46*	-24%	-1%	-2%
SMILES	Shiga inhibitor	NS1 inh	Cycloheximide cs	LmPK inh	Tb PYK inh	SARS PLP yeast
Cc1cccc(N=Cc2[nH]c3ccc(Br)c(Cl)c3c2O)c1	63*	-8%	15	-5%	-10%	8%
Cc1nn(Cc2c(F)c(F)c(F)c(F)c2F)c(C)c1NC(=O)c1cccc(COc2ccccc2Cl)c1	162*	15%	69*	-2%	-4%	1%
CC[C@]1(c2ccccc2)NC(=O)NC1=O	-4	.	10	.	.	.
Cc1cc(NC(=O)C(C)C)ncc1NC(=O)c1ccco1	5	10%	11	-7%	.	2%
Cc1ccc(OCC(=O)OCc2cc(=O)n3c(C)csc3n2)cc1	.	.	.	.	0%	.
CN(C(=O)c1ccccc1)C(=O)c1ccccc1	.	.	.	.	-2%	.
Cc1cc(C)nc(NC(=O)CSc2nc3cc(Cl)ccc3s2)n1	19	-9%	13	3%	0%	-2%
Cc1ccc(NC(=O)CSc2nccn2Cc2ccco2)c(C)c1	61*	0%	52*	-7%	-6%	-4%
COc1ccc(OC)c2sc(N3CCCCC3)nc12	66*	-19%	36*	-4%	1%	-8%
Cc1cc(C(=O)O)cc(S(=O)(=O)NNC(=O)c2cccs2)c1C	-1	1%	1	-1%	9%	-1%

High-throughput results deposited in PubChem by National Center for Advancing Translational Sciences (NCATS).
